The source of these data is PubChem BioAssay (Tox21).

Several values for one entry are separate records, joined by “and”; a condition that tells them apart may be missing. Equal entries are not always repeated. Results filed as inconclusive are left out. The source holds several records for some structures; these can differ, active in one and inactive in another. Activity calls are given as the source filed them. Calls come from the whole dose curve; as a rule, active = well fitted curve in the direction sought with a large enough effect in the repeat runs; inconclusive = weak or mixed curves; inactive = no such curve, though single readings can be large; an effect the other way counts as inactive or inconclusive.
% is set by controls: 0 for no effect and ±100 for the full control effect; potency is the fitted concentration of half-maximal effect.

Chain of Cytochrome P450 2D6 (Homo sapiens) (P10635 whole entry, looked up): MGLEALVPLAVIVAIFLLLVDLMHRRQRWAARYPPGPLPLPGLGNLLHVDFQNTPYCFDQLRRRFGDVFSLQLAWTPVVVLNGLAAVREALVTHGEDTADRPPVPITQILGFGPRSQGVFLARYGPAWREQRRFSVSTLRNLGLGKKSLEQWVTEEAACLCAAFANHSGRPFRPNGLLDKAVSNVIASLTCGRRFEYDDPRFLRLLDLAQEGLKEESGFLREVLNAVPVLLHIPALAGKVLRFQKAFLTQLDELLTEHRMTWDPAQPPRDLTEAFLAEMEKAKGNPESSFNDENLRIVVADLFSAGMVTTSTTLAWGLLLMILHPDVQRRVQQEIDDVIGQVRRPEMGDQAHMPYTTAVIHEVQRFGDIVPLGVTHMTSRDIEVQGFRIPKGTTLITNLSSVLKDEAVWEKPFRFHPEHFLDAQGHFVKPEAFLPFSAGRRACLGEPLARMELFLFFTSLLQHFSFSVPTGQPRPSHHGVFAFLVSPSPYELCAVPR

The first experiment deals with Nuclear receptor subfamily 1 group I member 2 (Homo sapiens) (UniProt O75469). The experiment can be described thus: Human pregnane X receptor (PXR) activation by small molecules, qHTS assay (AID 1346985). Note: nearly all actives have a fitted effect of over 40% in size. Conditions: DPX-2 HepG2 CYP3A4-luciferase, 24 h; series mostly up to 38.3 µM; activation: at the top concentration. The essentials:
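DPX-2 cells (HepG2 co-transfected with a PXR response element and a CYP3A4-promoter luciferase construct) were seeded at 2,000 per well, rested 5 hr at 37C, then exposed to DMSO-dissolved compounds for 24 hr. Activation was read as luciferase luminescence.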
(qHTS replaces the single test concentration by a dilution series.)
For `Nc1ncn([C@@H]2O[C@H](CO)[C@@H](O)[C@H]2O)c(=O)n1`, the “activation” value was 1.51% (inactive).
Regarding `CCOC(=O)C(C#N)=C(c1ccccc1)c1ccccc1`, the Potency is 12.6 µM (active).
As to `C[C@]12CCC(=O)C=C1CC[C@@H]1[C@@H]2C(=O)C[C@@]2(C)[C@H]1CC[C@]2(O)C(=O)CO`, the “activation” value is 1.03% (inactive).
With `CCCCC(CC)COC(=O)c1ccc(N(C)C)cc1` (stereo unspecified), the “activation” value was 2.98% (inactive).
Take `COc1cccc2c1C(=O)c1c(O)c3c(c(O)c1C2=O)C[C@@](O)(C(=O)CO)C[C@@H]3O[C@H]1C[C@H](N)[C@H](O)[C@H](C)O1`: the Potency entry is “inactive”.
For the compound `C=C(C)C1CC=C(C)CC1` (stereo unspecified), the “activation” value is -0.522% (inactive).
Take `Nc1ccc(S(=O)(=O)Nc2cnc3ccccc3n2)cc1`: the “activation” value is 0.967% (inactive).
For `O=S(=O)(O)c1ccc(O)cc1`, the “activation” value was 7.7% (inactive).
Turning to `O=C1c2cccc(O)c2C(=O)c2c(O)cccc21`, the “activation” value was 12.7% (inactive).
In the case of `CC(C)(C)NC(=O)[C@H]1CC[C@H]2[C@@H]3CC[C@H]4NC(=O)C=C[C@]4(C)[C@H]3CC[C@]12C`, the “activation” value was 7.91% [at 17.1 µM] (inactive).

The next experiment addresses Cytochrome P450 2D6 (Homo sapiens) (UniProt P10635). The experiment can be described thus: Cytochrome P450 Family 2 Subfamily D Member 6 (CYP2D6) small molecule antagonists: luciferase reporter qHTS assay (AID 1671196). Note: nearly all actives have a fitted effect of over 50% in size. The following applies: P450-Glo CYP2D6 enzyme assay, luciferin luminescence, 1 h; series mostly up to 115 µM; activity change, negative = inhibition: at the top concentration. The essentials:
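Read-out is luminescence from luciferin formed by CYP2D6 turnover of a proluciferin substrate, recorded as relative luminescence units. Reactions ran 1 h at room temperature after NADPH regeneration solution was added.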
Turning to `CCOCCOCCO`, the “activity change, negative = inhibition” value is -9.43% (inactive).
The same measure, in the same setting: as for `CC1=CCC(C(C)(C)O)CC1` (stereo unspecified), the figure is -7.9% (inactive).
Take `CC(=O)Oc1ccccc1C(=O)Nc1ncc([N+](=O)[O-])s1`: the Potency is 7.25 µM (active) and 7.76 µM (active).
As for `CC(=O)c1ccccn1`, the Potency result was “inactive”.
In the case of `Cc1cccc(N(C)C(=S)Oc2ccc3ccccc3c2)c1`, the Potency entry was “inactive”.
As for `NC=O`, the Potency entry was “inactive”.
The same measure, in the same setting: then `COc1ccc(OC)c(C(O)CNC(=O)CN)c1` (stereo unspecified), with “inactive”; and `O=CCCCC=O`, with “inactive”.
As to `COc1ccc(C(=O)CC(=O)c2ccc(C(C)(C)C)cc2)cc1`, the Potency was 38.3 µM (active) and inactive.
In the case of `Cc1[nH]c(=O)c(C#N)cc1-c1ccncc1`, the “activity change, negative = inhibition” value was -9% [at 53 µM] (inactive).
Consider `Nc1ncnc2nc[nH]c12`, for which the Potency result was “inactive”.
Regarding `O=C(COc1ccc(Cl)cc1)N1CCN(Cc2ccc3c(c2)OCO3)CC1`, the Potency was 1.59 µM (active) and 2.45 µM (active).
On the same count and under the same terms, then `Cc1c(C(N)=O)cc([N+](=O)[O-])cc1[N+](=O)[O-]`, with “inactive”; and `O=Cc1ccccc1O`, with “inactive”; and `C[Si](C)(C)O[Si](C)(C)C`, with “inactive”.
`O=C(O)c1ccccc1Nc1cccc(C(F)(F)F)c1`: the Potency entry is “inactive”.
In the case of `O=C(/C=C/c1ccccc1)OCc1ccccc1`, the Potency result was “inactive”.
Take `CCCC(=O)O`: the Potency entry was “inactive”.
For `C[C@]12CC[C@H]3[C@@H](CCC4=CC(=O)CC[C@@]43C)[C@@H]1CC[C@@H]2C(=O)CO`, the “activity change, negative = inhibition” value is -17.8% (inactive).
For `CCCCC(CC)COCC1CO1` (stereo unspecified), the Potency entry was “inactive”.
Turning to `Nc1ncn([C@@H]2O[C@H](CO)[C@@H](O)[C@H]2O)c(=O)n1`, the Potency entry was “inactive”.
In the case of `CCOC(=O)C(C#N)=C(c1ccccc1)c1ccccc1`, the “activity change, negative = inhibition” value was -21.9% [at 53 µM] (inactive).
On to `C[C@]12CCC(=O)C=C1CC[C@@H]1[C@@H]2C(=O)C[C@@]2(C)[C@H]1CC[C@]2(O)C(=O)CO`, for which the Potency entry was “inactive”.
As for `Nc1ccc(Nc2ccccc2)cc1`, the Potency was 35.2 µM (active) and 35.6 µM (active).
Take `CCCCC(CC)COC(=O)c1ccc(N(C)C)cc1` (stereo unspecified): the Potency is 30.9 µM (active).
`C=C(C)C1CC=C(C)CC1` (stereo unspecified): the “activity change, negative = inhibition” value is -16% (inactive).
Regarding `Nc1ccc(S(=O)(=O)Nc2cnc3ccccc3n2)cc1`, the “activity change, negative = inhibition” value is -20.6% [at 53 µM] (inactive).
Turning to `CCCc1c(OCCCCc2nn[nH]n2)ccc(C(C)=O)c1O`, the Potency result is “inactive”.
As to `O=S(=O)(O)c1ccc(O)cc1`, the Potency result is “inactive”.
Regarding `O=C1c2cccc(O)c2C(=O)c2c(O)cccc21`, the “activity change, negative = inhibition” value was -9.21% [at 53 µM] (inactive).
On to `S=C(NC1CCCCC1)NC1CCCCC1`, for which the Potency was 31.1 µM (active) and 22.4 µM (active).
Still for that read-out and setting: then `CCCCOCCOCCO`, with “inactive”.
For `C#C[C@]1(O)CC[C@H]2[C@@H]3CCc4cc(OC)ccc4[C@H]3CC[C@@]21C`, the “activity change, negative = inhibition” value was -0.461% [at 53 µM] (inactive).
For `CC(C)(C)NC(=O)[C@H]1CC[C@H]2[C@@H]3CC[C@H]4NC(=O)C=C[C@]4(C)[C@H]3CC[C@]12C`, the Potency entry is “inactive”.

For the next experiment, the target named is Cytochrome P450 2C19 (Homo sapiens) (UniProt P33261). The experiment can be described thus: Cytochrome P450 Family 2 Subfamily C Member 19 (CYP2C19) small molecule antagonists: luciferase reporter qHTS assay (AID 1671197). Note: nearly all actives have a fitted effect of over 65% in size. The following applies: P450-Glo CYP2C19 enzyme, luciferin luminescence, 1 h; series mostly up to 115 µM; activity change, negative = inhibition: at the top concentration. The method in brief: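 Enzyme-substrate mix with proluciferin substrate (P450-Glo CYP2C19 system) preincubated with compounds 10 min at room temperature; NADPH regeneration solution added, 37C for 1 h; detection reagent stops reaction, luminescence read after 20 min. Ketoconazole positive control.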
Chain of Cytochrome P450 2C19 (Homo sapiens) (P33261 whole entry, looked up): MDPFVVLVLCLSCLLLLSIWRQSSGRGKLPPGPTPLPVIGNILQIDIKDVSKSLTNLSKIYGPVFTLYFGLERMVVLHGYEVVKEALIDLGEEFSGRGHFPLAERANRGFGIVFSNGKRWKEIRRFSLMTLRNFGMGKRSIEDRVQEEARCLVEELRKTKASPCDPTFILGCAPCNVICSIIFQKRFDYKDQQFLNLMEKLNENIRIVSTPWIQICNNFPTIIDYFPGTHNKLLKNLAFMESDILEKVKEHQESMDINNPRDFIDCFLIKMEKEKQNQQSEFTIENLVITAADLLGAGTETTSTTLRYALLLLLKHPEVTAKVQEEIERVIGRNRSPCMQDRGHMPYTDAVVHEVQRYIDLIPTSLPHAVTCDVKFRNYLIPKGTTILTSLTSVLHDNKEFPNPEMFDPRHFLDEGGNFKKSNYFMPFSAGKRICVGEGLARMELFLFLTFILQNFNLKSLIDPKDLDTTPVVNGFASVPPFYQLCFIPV
`CCOCCOCCO`: the Potency is 36.6 µM (active) and inactive.
On the same count and under the same terms, then `CC1=CCC(C(C)(C)O)CC1` (stereo unspecified), with “inactive”; and `CC(=O)Oc1ccccc1C(=O)Nc1ncc([N+](=O)[O-])s1`, with 3.63 µM (active) and 2.45 µM (active); and `CC(=O)c1ccccn1`, with 20.2 µM (active) and inactive.
On to `Cc1cccc(N(C)C(=S)Oc2ccc3ccccc3c2)c1`, for which the Potency is 1.26 µM (active) and 977 nM (active).
For `NC=O`, the Potency result is “inactive”.
For the compound `COc1ccc(OC)c(C(O)CNC(=O)CN)c1` (stereo unspecified), the Potency is 20 µM (active) and 24.5 µM (active).
For the compound `O=CCCCC=O`, the Potency result was “inactive”.
With `Nc1ncnc2nc[nH]c12`, the Potency result was “inactive”.
As to `O=Cc1ccccc1O`, the Potency result is “inactive”.
In the case of `O=C(O)c1ccccc1Nc1cccc(C(F)(F)F)c1`, the “activity change, negative = inhibition” value was 15.6% [at 52.9 µM] (inactive).
Turning to `O=C(/C=C/c1ccccc1)OCc1ccccc1`, the Potency was 17.8 µM (active) and 9.77 µM (active).
Same read-out and setting: as for `CCCCC(CC)COCC1CO1` (stereo unspecified), the entry is “inactive”; as for `CCOC(=O)C(C#N)=C(c1ccccc1)c1ccccc1`, 5.64 µM (active) and 4.9 µM (active); as for `C[C@]12CCC(=O)C=C1CC[C@@H]1[C@@H]2C(=O)C[C@@]2(C)[C@H]1CC[C@]2(O)C(=O)CO`, 25.2 µM (active).
With `Nc1ccc(Nc2ccccc2)cc1`, the Potency was 24.9 µM (active) and 10 µM (active) and 12.6 µM (active).
With `Nc1ccc(S(=O)(=O)Nc2cnc3ccccc3n2)cc1`, the Potency was 39.9 µM (active).
For the compound `CCCc1c(OCCCCc2nn[nH]n2)ccc(C(C)=O)c1O`, the Potency is 159 nM (active) and 174 nM (active).
For `O=C1c2cccc(O)c2C(=O)c2c(O)cccc21`, the Potency was 28.6 µM (active) and 38.9 µM (active).
In the case of `S=C(NC1CCCCC1)NC1CCCCC1`, the Potency was 7.81 µM (active) and 8.94 µM (active).
`CCCCOCCOCCO`: the Potency result is “inactive”.
As for `C#C[C@]1(O)CC[C@H]2[C@@H]3CCc4cc(OC)ccc4[C@H]3CC[C@@]21C`, the Potency is 3.56 µM (active) and 2.19 µM (active).
